The values below come from ChEMBL document CHEMBL3988442, “University of Dundee, Small-Polar-MMV Screening Library” (2021).

The structures appear in SMILES notation. For some of these results: Results with a measured potency or affinity are listed apart.

Common to all, as to parameters: scale not given: direction of the effect not stated beside the values
For experiment [1], the target named is Protein translocase subunit SecA (Escherichia coli (strain K12)) (UniProt P10408). The experiment in a line: Assay to Identify E. coli SecA ATPase Inhibitors. The note with it: 30 µM. Format: functional.
Experiment [2] deals with T1, Ubiquitin-activating enzyme e1, putative (Leishmania donovani (strain BPK282A1)) (UniProt E9BSI1).
T1 sequence (whole entry): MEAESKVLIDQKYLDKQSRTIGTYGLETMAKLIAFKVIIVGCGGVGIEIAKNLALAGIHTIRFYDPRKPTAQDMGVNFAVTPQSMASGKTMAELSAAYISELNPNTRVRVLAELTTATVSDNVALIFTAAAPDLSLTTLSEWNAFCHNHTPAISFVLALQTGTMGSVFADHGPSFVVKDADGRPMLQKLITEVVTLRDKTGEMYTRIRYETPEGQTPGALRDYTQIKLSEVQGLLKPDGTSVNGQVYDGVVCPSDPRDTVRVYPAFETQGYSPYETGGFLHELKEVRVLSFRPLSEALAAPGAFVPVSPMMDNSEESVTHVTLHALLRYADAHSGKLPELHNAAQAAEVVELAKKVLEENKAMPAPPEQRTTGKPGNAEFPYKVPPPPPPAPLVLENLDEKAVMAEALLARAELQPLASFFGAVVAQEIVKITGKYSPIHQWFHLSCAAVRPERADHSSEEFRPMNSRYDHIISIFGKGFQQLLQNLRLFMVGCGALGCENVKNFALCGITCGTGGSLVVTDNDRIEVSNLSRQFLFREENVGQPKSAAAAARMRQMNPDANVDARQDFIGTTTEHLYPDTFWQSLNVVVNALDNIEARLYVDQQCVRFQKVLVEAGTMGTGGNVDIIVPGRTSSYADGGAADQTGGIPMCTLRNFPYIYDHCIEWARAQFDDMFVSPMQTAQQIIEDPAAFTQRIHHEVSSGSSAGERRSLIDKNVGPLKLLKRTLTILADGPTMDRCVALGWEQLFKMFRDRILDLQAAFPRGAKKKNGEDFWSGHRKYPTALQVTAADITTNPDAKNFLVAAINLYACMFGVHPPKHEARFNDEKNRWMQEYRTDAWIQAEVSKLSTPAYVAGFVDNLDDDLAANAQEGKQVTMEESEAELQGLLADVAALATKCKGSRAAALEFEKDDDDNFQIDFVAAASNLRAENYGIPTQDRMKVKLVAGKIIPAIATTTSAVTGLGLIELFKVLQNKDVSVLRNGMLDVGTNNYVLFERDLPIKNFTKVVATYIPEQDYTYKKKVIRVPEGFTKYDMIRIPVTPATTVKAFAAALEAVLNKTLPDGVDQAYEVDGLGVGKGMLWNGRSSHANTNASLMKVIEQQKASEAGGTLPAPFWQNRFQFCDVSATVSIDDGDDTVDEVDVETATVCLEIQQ
As to the kind of experiment: Leishmania donovani Ubiquitin Activating Enzyme (LdE1). It is filed as functional. The settings on record: 30 µM.

The target in experiment [3] is AMP-activated protein kinase, AMPK (Homo sapiens) (UniProt P54646+O43741+P54619+Q9UGJ0+Q9Y478+Q13131+Q9UGI9). As to the kind of experiment: AMP-dependent Kinase enzyme assay. An in vitro enzyme assay that detects ADP turnover that is directly proportional to AMPK activity. This uses naive AMPK that is activated during the assay with MK-8722. Format: functional. The note with it: 30 µM.

For experiment [4], the target named is Sialic acid-binding Ig-like lectin 9 (Homo sapiens) (UniProt Q9Y336). The experiment in a line: Hs-Siglec9 ALPHAscreen SOP 20170721. The settings on record: 10 µM.
For a further experiment, the system named is Trypanosoma cruzi. The experiment in a line: Trypanosoma cruzi phosphomannomutase and mannose-1-phosphate guanylyltransferase assay. Format: functional. The settings on record: 10 µM.
The target in experiment [5] is T2, Arginase-2, mitochondrial (Homo sapiens) (UniProt P78540).
T2 sequence (whole entry): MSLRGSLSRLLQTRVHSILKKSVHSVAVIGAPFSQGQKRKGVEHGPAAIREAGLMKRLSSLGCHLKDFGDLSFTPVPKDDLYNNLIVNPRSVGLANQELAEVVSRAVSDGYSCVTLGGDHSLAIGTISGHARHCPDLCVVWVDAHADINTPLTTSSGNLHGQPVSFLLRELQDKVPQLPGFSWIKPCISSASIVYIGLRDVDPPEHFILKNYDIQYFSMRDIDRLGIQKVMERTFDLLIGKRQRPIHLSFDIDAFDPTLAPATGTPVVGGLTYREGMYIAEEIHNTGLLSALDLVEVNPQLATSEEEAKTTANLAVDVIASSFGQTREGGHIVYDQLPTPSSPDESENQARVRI
The experiment in a line: in vitro enzyme assay to detect the production of urea directly proportional to the activity of Arginase II. Also: in the data most compounds retested in dose-response had high values. Format: functional. The note with it: 33.3 µM.

The target in experiment [6] is T3, Proteasome subunit beta (Trypanosoma cruzi) (UniProt O96673).
T3 sequence (whole entry): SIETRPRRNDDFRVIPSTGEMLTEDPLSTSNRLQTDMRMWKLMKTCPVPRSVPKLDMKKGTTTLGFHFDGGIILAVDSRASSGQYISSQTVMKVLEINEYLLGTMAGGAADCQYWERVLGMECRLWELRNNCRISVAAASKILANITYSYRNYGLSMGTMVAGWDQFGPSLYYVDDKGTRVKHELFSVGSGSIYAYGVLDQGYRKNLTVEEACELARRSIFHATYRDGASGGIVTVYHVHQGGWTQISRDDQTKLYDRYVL
The experiment in a line: Trypanosoma cruzi proteasome chymotrypsin-like activity (TcProtChymo) assay. Also: in the data most compounds retested in dose-response had high values. It is filed as functional. The note with it: 9.37 µM.

The species named for a further experiment is Homo sapiens. As to the kind of experiment: To identify inhibition of the IFN signalling (Jak-Stat) pathway via expression of an eGFP reporter gene under the control of an IFN-stimulated response element (ISRE) containing MxA promoter. The settings on record: 30 µM. It is filed as functional.
Experiment [7] addresses T4, Tyrosyl-tRNA synthetase, putative (Trypanosoma cruzi (strain CL Brener)) (UniProt Q4DSP6).
T4 sequence (whole entry): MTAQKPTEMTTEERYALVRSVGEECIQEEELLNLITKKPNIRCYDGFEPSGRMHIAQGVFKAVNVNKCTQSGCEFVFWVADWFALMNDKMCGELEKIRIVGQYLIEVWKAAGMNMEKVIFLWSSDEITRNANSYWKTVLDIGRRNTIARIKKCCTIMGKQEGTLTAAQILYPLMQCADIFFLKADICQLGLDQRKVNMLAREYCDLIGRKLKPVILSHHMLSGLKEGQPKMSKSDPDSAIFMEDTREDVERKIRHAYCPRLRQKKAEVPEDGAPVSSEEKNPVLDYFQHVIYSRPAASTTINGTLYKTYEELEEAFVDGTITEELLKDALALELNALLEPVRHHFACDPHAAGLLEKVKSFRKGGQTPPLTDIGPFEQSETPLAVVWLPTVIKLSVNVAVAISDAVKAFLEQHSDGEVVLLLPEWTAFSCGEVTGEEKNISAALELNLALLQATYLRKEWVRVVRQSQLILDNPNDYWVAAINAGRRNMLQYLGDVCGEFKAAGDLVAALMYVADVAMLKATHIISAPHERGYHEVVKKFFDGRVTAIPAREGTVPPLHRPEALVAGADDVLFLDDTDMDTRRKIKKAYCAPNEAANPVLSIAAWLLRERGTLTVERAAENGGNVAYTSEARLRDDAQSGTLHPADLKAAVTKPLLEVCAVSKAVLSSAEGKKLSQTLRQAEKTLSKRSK
As to the kind of experiment: Trypanosoma cruzi tyrosyl tRNA synthetase (TcYRS) _High Tyrosine SOP. Also: in the data most compounds retested in dose-response had high values. It is filed as functional. The settings on record: 30 µM.

Experiment [8] deals with T4, Tyrosyl-tRNA synthetase, putative (Trypanosoma cruzi (strain CL Brener)). As to the kind of experiment: Trypanosoma cruzi tyrosyl tRNA synthetase (TcYRS) SOP. Format: functional. The note with it: 30 µM.
The target of experiment [9] is Chromo domain-containing protein 1 (Saccharomyces cerevisiae (strain ATCC 204508 / S288c) (Baker's yeast)) (UniProt P32657). As to the kind of experiment: ScCHD-1 Enzyme Inhibition Assay. Also: in the data most compounds retested in dose-response had high values. It is filed as functional. The settings on record: 30 µM.
Chain of Chromo domain-containing protein 1 (Saccharomyces cerevisiae (strain ATCC 204508 / S288c) (Baker's yeast)) (P32657 whole entry, the tested form may be a part): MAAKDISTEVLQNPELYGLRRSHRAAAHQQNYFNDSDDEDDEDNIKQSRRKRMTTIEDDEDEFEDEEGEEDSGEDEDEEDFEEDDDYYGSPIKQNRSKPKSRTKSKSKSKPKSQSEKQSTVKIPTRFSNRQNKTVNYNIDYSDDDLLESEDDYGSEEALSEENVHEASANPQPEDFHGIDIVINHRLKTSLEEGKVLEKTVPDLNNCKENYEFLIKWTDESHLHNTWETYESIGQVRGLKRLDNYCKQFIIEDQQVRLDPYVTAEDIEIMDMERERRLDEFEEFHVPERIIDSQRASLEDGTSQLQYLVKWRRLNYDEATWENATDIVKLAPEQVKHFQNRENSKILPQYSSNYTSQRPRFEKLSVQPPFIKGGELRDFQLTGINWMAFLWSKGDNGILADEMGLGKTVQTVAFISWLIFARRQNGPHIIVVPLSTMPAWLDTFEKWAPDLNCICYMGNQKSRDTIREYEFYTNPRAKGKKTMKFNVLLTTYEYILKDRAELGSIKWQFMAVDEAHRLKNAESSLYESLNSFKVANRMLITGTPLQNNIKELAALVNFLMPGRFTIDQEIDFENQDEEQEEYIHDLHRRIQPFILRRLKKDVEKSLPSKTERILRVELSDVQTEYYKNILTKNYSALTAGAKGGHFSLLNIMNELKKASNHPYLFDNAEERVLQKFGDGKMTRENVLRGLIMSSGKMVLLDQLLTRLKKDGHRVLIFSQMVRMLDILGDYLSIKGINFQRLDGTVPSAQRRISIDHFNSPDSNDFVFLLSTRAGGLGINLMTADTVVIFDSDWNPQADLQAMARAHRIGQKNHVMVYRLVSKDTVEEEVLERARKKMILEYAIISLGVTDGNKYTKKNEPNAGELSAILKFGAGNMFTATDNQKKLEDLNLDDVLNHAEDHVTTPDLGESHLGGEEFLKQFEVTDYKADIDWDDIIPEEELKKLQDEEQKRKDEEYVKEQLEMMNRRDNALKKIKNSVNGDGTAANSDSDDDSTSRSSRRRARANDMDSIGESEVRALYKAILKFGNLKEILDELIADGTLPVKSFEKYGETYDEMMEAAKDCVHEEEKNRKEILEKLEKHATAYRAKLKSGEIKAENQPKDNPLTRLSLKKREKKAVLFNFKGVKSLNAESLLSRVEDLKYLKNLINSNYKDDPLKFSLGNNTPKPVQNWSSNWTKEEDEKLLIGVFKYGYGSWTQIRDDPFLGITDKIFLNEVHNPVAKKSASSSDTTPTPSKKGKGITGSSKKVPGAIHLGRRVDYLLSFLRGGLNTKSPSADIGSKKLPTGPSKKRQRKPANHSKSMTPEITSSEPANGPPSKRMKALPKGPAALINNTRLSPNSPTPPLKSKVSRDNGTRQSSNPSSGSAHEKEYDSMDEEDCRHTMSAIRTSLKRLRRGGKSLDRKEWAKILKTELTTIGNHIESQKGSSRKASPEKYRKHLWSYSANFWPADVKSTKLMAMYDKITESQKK

Chain of Sialic acid-binding Ig-like lectin 9 (Homo sapiens) (Q9Y336 whole entry): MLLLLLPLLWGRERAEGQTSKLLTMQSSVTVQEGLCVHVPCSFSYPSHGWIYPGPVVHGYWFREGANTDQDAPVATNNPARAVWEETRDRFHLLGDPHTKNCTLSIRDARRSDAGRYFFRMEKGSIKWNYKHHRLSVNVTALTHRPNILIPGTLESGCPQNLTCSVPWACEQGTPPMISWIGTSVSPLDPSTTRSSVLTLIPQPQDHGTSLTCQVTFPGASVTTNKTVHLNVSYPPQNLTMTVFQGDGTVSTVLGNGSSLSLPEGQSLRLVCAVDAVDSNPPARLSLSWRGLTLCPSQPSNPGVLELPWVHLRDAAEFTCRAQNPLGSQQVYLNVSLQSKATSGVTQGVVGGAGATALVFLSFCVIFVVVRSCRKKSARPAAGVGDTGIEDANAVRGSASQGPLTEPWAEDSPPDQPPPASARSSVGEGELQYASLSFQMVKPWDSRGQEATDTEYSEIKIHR
Chain of Protein translocase subunit SecA (Escherichia coli (strain K12)) (P10408 whole entry): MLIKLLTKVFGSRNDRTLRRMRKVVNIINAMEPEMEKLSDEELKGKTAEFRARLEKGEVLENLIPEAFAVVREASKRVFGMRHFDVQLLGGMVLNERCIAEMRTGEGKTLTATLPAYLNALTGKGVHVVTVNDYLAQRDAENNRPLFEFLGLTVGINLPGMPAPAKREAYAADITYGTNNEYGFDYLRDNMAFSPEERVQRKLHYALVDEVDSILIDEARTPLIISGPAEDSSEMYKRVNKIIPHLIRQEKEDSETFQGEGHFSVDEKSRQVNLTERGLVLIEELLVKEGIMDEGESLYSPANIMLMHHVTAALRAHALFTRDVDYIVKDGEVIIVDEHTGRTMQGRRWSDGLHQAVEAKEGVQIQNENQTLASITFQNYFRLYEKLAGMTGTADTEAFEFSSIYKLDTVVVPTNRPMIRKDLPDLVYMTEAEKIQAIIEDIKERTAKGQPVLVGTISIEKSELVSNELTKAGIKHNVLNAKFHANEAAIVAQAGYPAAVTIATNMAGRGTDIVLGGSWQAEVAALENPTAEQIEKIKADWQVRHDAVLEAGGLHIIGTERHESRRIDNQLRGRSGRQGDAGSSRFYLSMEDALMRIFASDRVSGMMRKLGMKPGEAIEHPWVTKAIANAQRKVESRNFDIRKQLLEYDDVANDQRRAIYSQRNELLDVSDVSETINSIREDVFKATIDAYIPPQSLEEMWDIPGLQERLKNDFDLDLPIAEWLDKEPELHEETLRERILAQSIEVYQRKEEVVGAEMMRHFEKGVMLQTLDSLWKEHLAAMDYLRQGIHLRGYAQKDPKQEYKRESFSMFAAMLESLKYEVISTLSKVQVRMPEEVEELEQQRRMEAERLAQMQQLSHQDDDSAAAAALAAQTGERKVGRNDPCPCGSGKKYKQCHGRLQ

As for `CCS(=O)(=O)CC(=O)NC(c1ccccc1)C1CCCCC1` (stereo unspecified), the Percent Effect was -6.35% in experiment [1]; 2.63% in experiment [2]; 9.57% in experiment [3]; -0.679% in experiment [4]; 3.41% in the experiment with Trypanosoma cruzi; -17.8% in experiment [5]. The Percent Effect was 21.6% in [6]; -15.8% in the experiment listed under Homo sapiens; 4.25% in experiment [7]; 7.79% in experiment [8]; -3.43% in experiment [9].
Turning to `CCN(CC)Cc1cn2c(n1)CN(C(=O)c1cc(C)on1)CC2`, the Percent Effect in [1] was -2.81%; in [2], 16.2%; in experiment [3], 5.86%; in experiment [4], -5.08%; in the experiment with Trypanosoma cruzi, -4.01%; in [5] it was 9.24%. For the same compound, the Percent Effect in experiment [6] is 23.2%; in the experiment listed under Homo sapiens, -1.45%; in experiment [7] it was 2.16%; in experiment [8], 10.3%; in [9], -0.746%.
Take `CN(C)C(=O)N1CCOCC2(CCN(c3ccccn3)C2)C1` (stereo unspecified): the Percent Effect in experiment [1] was -1.92%; in experiment [2] it was -2.7%; in experiment [3], -1.14%; in [4], -5.57%; in the experiment on Trypanosoma cruzi, -2.64%; in experiment [5], 2.23%. Also, the Percent Effect in experiment [6] is 9.19%; in the experiment filed under Homo sapiens, -4.16%; in experiment [7] it was 1.07%; in experiment [8], 1.24%; in experiment [9], -3.16%.
In the case of `O=C(O)c1coc(COc2cccc(F)c2)n1`, the Percent Effect in [1] is -5.01%; in experiment [2], 16.2%; in experiment [3], -4.57%; in experiment [4], 33.9%; in the experiment with Trypanosoma cruzi it was 5.77%; in [5], 19.6%. In addition, the Percent Effect in [6] is 18.4%; in the experiment filed under Homo sapiens, -3.93%; in [7], 5.38%; in [8] it was 16.1%; in [9] it was -12.4%.
In the case of `Cc1nn(C)c(C)c1CC(=O)N1CCC(N(C)c2cccnn2)CC1`, the Percent Effect is 0.112% in experiment [1]; 15.8% in experiment [2]; 0.809% in [3]; -2.31% in [4]; -2.82% in the experiment with Trypanosoma cruzi; 4.98% in [5]. The Percent Effect is 10.5% in [6]; 42.1% in the experiment filed under Homo sapiens; 3.43% in experiment [7]; 4.88% in experiment [8]; -9.53% in experiment [9].
Turning to `O=C(c1ccncc1F)N1CCc2ncnc(-c3ccncc3)c2CC1`, the Percent Effect in [1] is -6.29%; in experiment [2], 5.41%; in experiment [3] it was -2.05%; in experiment [4] it was -1.21%; in the experiment on Trypanosoma cruzi, -5.38%; in experiment [5], -0.955%. In addition, the Percent Effect in experiment [6] worked out at 10.7%; in the experiment filed under Homo sapiens, 14%; in [7] it was 1.08%; in [8] it was 7.69%; in [9], 0.761%.
Regarding `Cc1csc(NC(=O)CN2CCC(c3ccnn3CCO)CC2)n1`, the Percent Effect is -4.67% in [1]; 25.3% in [2]; -7.88% in experiment [3]; -3.79% in [4]; 4.06% in the experiment on Trypanosoma cruzi; 0% in [5]. Also, the Percent Effect was 9.42% in experiment [6]; 47.6% in the experiment filed under Homo sapiens; 8.37% in experiment [7]; 26.6% in experiment [8]; -7.33% in experiment [9].
On to `CN(Cc1ccc2c(c1)OCCO2)C(=O)NCCc1cnn(C)c1`, for which the Percent Effect in experiment [1] was -2.93%; in experiment [2], 18.9%; in experiment [3] it was -2.51%; in experiment [4] it was 14.3%; with Trypanosoma cruzi it was -10.3%; in [5], 0.554%. The Percent Effect in [6] was 14.5%; in the experiment listed under Homo sapiens, 18%; in experiment [7], 2.97%; in [8], -1.22%; in [9], -6.78%.
With `CC(C)N1Cc2c(C(=O)N3CCOCC3)nn(C)c2C1`, the Percent Effect is -3.37% in experiment [1]; -2.7% in [2]; 4.04% in experiment [3]; 1.67% in [4]; -1.66% in the experiment on Trypanosoma cruzi; 0.955% in experiment [5]. Moreover, the Percent Effect in experiment [6] was 17.3%; in the experiment filed under Homo sapiens, -39.2%; in experiment [7] it was -1.08%; in experiment [8] it was 5.13%; in [9], 4.29%.
With `COc1ccc(CC(=O)N2CCCC2Cn2cccn2)cc1F` (stereo unspecified), the Percent Effect is -2.59% in experiment [1]; 2.63% in [2]; -8.2% in experiment [3]; 6.06% in [4]; -2.52% in the experiment with Trypanosoma cruzi; 1.44% in [5]. Further, the Percent Effect is 2.12% in experiment [6]; -12.5% in the experiment listed under Homo sapiens; -0.493% in experiment [7]; 1.24% in experiment [8]; -2.17% in [9].
As for `CC(C)C1CN(C(=O)c2nccnc2N)CCS1` (stereo unspecified), the Percent Effect was -2.86% in experiment [1]; 10.4% in experiment [2]; -7.56% in experiment [3]; 11% in [4]; 3.83% with Trypanosoma cruzi; -92.4% in [5]. Besides, the Percent Effect in experiment [6] is 6.32%; in the experiment filed under Homo sapiens, 14.5%; in [7] it was 3.23%; in experiment [8] it was 8.64%; in experiment [9] it was -9.31%.
